According to PubChem BioAssay (NCI):
Compounds without any hit were thinned out: in the full panel of roughly 83,000, 20% have a hit.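 Cell lines were cultured in 96-well plates, exposed to a single compound concentration, and assessed for percent growth 48 hours later.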 Unmarked numbers belong to inactive results. Active and inactive are the calls of the source. Rule for the calls: active = growth percent below 10; inactive = the rest.

Columns and labels:
Experiment in all cases: NCI-60 one-dose screen, 48 h (100 = growth as untreated, 0 = no growth, -100 = all killed)
Details in all cases: 10 µM unless noted
HCT-15 colon = tested on: HCT-15 colon
HT29 colon = tested on: HT29 colon
SNB-75 CNS = tested on: SNB-75 CNS
SNB-19 CNS = tested on: SNB-19 CNS
U251 CNS = tested on: U251 CNS
PC-3 prostate = tested on: PC-3 prostate
SK-MEL-5 melanoma = tested on: SK-MEL-5 melanoma
UACC-62 melanoma = tested on: UACC-62 melanoma
LOX IMVI melanoma = tested on: LOX IMVI melanoma
SK-MEL-28 melanoma = tested on: SK-MEL-28 melanoma

SMILES	growth (HCT-15 colon)	growth (HT29 colon)	growth (SNB-75 CNS)	growth (SNB-19 CNS)	growth (U251 CNS)	growth (PC-3 prostate)	growth (SK-MEL-5 melanoma)	growth (UACC-62 melanoma)	growth (LOX IMVI melanoma)	growth (SK-MEL-28 melanoma)
COc1ccc(C(=O)C/C(=C\c2ccc(O)c(OC)c2)C(=O)NN)cc1	64.2%	102%	99.6%	85%	84.9%	67.3%	75%	75.8%	82.2%	75.6%
c1csc(-c2cn3nc(-c4c[nH]c5ccccc45)sc3n2)c1	21.6%	6.1% (active)	-4.32% (active)	28.7%	23.7%	26.5%	19.5%	32.5%	28.8%	48.5%
COC12C=C/C(=C(/C(=O)OCc3csc(SC)n3)C(=O)CCCCCCCCC3(OC)C=C/C(=C(/C(=O)OCc4cnc(SC)s4)C(=O)CCCCCCCC1)O3)O2 (stereo not given)	76.8%	27.5%	98.3%	47.3%	36.9%	27.4%	11.3%	6.98% (active)	-22.9% (active)	36.3%
C=C(C)[C@@H]1CC[C@]2(COC3CCCCO3)CC[C@]3(C)[C@H](CC[C@@H]4[C@@]5(C)C=C(C=O)C(=O)C(C)(C)[C@@H]5CC[C@]43C)[C@@H]12 (stereo not given in full)	-30% (active)	-54.2% (active)	-16.3% (active)	-71.4% (active)	-73.6% (active)	-57.7% (active)	-97.5% (active)	-74.9% (active)	-88.9% (active)	-68.7% (active)
Cc1c2ncccc2nc2[nH]c3ccc(OCCN(C)C)cc3c12	15.7%	5.4% (active)	63%	15.3%	20.3%	12.1%	47%	35.2%	18%	78.5%
O=C(NN1C(=O)CSC1c1cccc([N+](=O)[O-])c1)c1ccc(NC(=O)c2ccccn2)cc1 (stereo not given)	92.3%	105%	98.9%	97.8%	106%	107%	102%	96%	94.9%	99.3%
O=C(/C=C/c1cccc(Oc2ccccc2)c1)c1ccc(Nc2nc(Nc3ccc(F)cc3)nc(Nc3ccc(Cl)cc3)n2)cc1	109%	101%	92.5%	108%	101%	94%	96.4%	105%	108%	112%
Cc1ccc2c(c1)=C/C(=C\c1cc(-c3ccccc3)[nH]c1O)C(=O)N=2	26.7%	7.77% (active)	48%	34.1%	40.1%	61.2%	47%	29.9%	35.8%	60.8%
C=C1C(=O)O[C@H]2[C@H]1CC/C(COC(=O)C(=O)c1c[nH]c3ccc(Cl)cc13)=C\CC[C@@]1(C)O[C@@H]21	-58.4% (active)	-52.7% (active)	-97% (active)	-71.6% (active)	-93.1% (active)	-74.4% (active)	-97.6% (active)	-81.8% (active)	-92.7% (active)	-72.4% (active)
O=C(/C=C/c1ccccc1)c1cccc2ccccc12	26.5%	3.24% (active)	17.4%	56.7%	29.6%	45.2%	59.2%	36.1%	57.8%	68.3%
Cc1ccc(NC(=O)c2sc3nc(C)c(C(O)c4ccccc4)cc3c2N)cc1 (stereo not given)	9.64% (active)	9.15% (active)	22.5%	24.5%	13.9%	19.6%	12.7%	28.8%	23.5%	57.6%
O=C1/C(=C/c2ccc(Cl)cc2)CN(C(=O)C(Cl)Cl)C/C1=C\c1ccc(Cl)cc1	-70% (active)	-31% (active)	-84% (active)	-92% (active)	-94.3% (active)	-38.4% (active)	-89.3% (active)	-59.6% (active)	-93.1% (active)	-81.5% (active)
COCCn1cc(-c2nc(-c3cn(CCOC)c4ncccc34)cs2)c2cc(F)ccc21	17.8%	57.6%	77.4%	90.4%	69.8%	39.2%	14.4%	61.8%	64.3%	91%
COc1ccc(C/C(C)=C(\c2ccc(O)cc2)c2ccc(OCCN3CCCCC3)cc2)cc1	72.7%	22.5%	77%	97.1%	72.6%	67.4%	86.1%	90.5%	84.4%	90.3%
COC(=O)[C@]1(C)CCC[C@]2(C)[C@H]3C[C@@H]4[C@H]5[C@@H]6CC/C(=N\OCC/C(N)=N/O)[C@H]5[C@@]3(CC[C@H]21)CC4(C(C)C)O6	36.6%	74.2%	66.9%	89.4%	68.4%	47.5%	73.2%	58.5%	69%	88.9%
N#Cc1c(-c2ccccc2)nc2c(c(-c3ccc(Cl)cc3)nn2-c2ccccc2)c1-c1ccc([N+](=O)[O-])cc1	99.4%	93.5%	88.3%	90.9%	95.3%	88.7%	99.2%	86.5%	94.7%	102%
O=S(O)c1cc(Cl)cc(Cl)c1OCc1ccccc1	112%	104%	98.7%	102%	93.7%	84.5%	96.3%	107%	108%	105%
COc1ccc2c(c1)CC[C@@H]1[C@@H]2CC[C@]2(C)C3C(=CC(COC(C)=O)C4C(=O)N(c5ccc(Cl)cc5)C(=O)C43)C[C@@H]12 (stereo not given in full)	94.3%	90%	90.5%	110%	102%	82%	93.4%	83.2%	94%	106%
CCOC(=O)C1=C(CCl)N(C)C(=O)NC1c1ccc2c(c1)OCO2 (stereo not given)	34.4%	38.7%	28.8%	84.5%	68%	36.8%	81.9%	73.2%	40.9%	79%
COc1cc(-c2ccc[nH]2)[nH]c1/C=C1\N=C(C)C(CC(=O)OCC(C)(C)C)=C1C	-78% (active)	-59.9% (active)	-23.8% (active)	-33.3% (active)	-95.6% (active)	-88.3% (active)	-95.7% (active)	-82.6% (active)	-88.3% (active)	-78.2% (active)
Cc1[nH]c(C(=O)Nc2ccccc2OC2CCN(CCN3CCOCC3)CC2)c(Cl)c1Cl	83.6%	73.7%	76.1%	107%	93.3%	78.3%	87.9%	108%	86.3%	104%
COc1cc2c(c(OC)c1OC)C(=O)CC(c1cccc(C(=O)Nc3ccc(C#N)cc3)c1)O2 (stereo not given)	63%	86.4%	74.8%	89.5%	94.7%	39.2%	37.5%	34.8%	79.6%	95.6%
C=C1C(=O)O[C@@H]2C3C(=C(C)CC[C@@H]12)CC1O[C@]13C (stereo not given in full)	50.4% [6.75 µM]	85.5% [6.75 µM]	86.1% [6.75 µM]	92.8% [6.75 µM]	90.3% [6.75 µM]	85.2% [6.75 µM]	55.6% [6.75 µM]	74.6% [6.75 µM]	51.8% [6.75 µM]	90.4% [6.75 µM]
CN1CCN(Cc2ccc(NC(=O)c3cncc(C#Cc4cnc(N)cc4C#N)c3)cc2C(F)(F)F)CC1	15.4%	5.78% (active)	33.2%	39.1%	20.1%	11.7%	9.34% (active)	-12.9% (active)	-84.6% (active)	0.973% (active)
Fc1cccc(CNc2c3ccccc3nc3ccccc23)c1	22.9%	14.3%	63%	35.9%	35.2%	49%	60.5%	50.3%	12.3%	78.5%
CCN(CC)CCCNc1cc(OC)c(OC)c2cccnc12	72%	83.7%	102%	63.5%	52.6%	54.8%	62.4%	60.6%	34.2%	93.8%
